Source: ChEMBL document CHEMBL3988442, “University of Dundee, Small-Polar-MMV Screening Library” (2021)
For some assays here: Results with a measured potency or affinity are listed apart.

Tests used:
Set-up in all cases: scale not given: direction of the effect not stated beside the values
[1] = molecular target: Protein translocase subunit SecA (Escherichia coli (strain K12)) (UniProt P10408); test: Assay to Identify E. coli SecA ATPase Inhibitors; type: functional; conditions: 30 µM
[2] = molecular target: T1, Ubiquitin-activating enzyme e1, putative (Leishmania donovani (strain BPK282A1)) (UniProt E9BSI1); test: Leishmania donovani Ubiquitin Activating Enzyme (LdE1); type: functional; conditions: 30 µM
T1 sequence (whole entry): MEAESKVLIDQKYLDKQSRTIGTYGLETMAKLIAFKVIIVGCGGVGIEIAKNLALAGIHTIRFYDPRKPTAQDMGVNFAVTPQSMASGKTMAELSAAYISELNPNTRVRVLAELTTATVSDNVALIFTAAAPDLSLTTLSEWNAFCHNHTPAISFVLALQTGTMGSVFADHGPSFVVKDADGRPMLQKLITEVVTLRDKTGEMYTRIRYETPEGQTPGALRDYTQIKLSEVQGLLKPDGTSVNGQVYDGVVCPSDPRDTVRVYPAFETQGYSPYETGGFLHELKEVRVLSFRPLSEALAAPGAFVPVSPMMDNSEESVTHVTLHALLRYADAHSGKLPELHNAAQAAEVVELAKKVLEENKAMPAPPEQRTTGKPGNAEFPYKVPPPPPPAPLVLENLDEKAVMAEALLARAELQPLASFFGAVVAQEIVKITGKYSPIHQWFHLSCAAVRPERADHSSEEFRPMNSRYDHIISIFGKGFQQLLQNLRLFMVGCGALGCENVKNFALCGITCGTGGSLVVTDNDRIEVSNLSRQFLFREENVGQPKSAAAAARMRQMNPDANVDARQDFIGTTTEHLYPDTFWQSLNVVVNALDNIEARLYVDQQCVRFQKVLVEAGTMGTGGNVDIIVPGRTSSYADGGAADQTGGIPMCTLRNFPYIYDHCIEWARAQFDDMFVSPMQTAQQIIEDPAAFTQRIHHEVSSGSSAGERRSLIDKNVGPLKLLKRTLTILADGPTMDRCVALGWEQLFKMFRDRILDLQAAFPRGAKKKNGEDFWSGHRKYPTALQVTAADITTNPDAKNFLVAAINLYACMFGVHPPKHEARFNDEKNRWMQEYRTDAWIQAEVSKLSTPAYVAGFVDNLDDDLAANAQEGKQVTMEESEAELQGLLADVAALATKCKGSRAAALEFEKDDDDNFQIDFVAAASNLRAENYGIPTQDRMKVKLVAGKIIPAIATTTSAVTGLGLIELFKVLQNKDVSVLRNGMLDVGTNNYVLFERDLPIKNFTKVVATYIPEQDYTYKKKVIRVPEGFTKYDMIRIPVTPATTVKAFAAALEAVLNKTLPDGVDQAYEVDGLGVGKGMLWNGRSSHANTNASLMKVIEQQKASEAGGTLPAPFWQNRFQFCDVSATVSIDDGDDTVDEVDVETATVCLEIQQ

[3] = molecular target: AMP-activated protein kinase, AMPK (Homo sapiens) (UniProt P54646+O43741+P54619+Q9UGJ0+Q9Y478+Q13131+Q9UGI9); test: AMP-dependent Kinase enzyme assay. An in vitro enzyme assay that detects ADP turnover that is directly proportional to AMPK activity. This uses naive AMPK that is activated during the assay with MK-8722; type: functional; conditions: 30 µM
[4] = molecular target: Sialic acid-binding Ig-like lectin 9 (Homo sapiens) (UniProt Q9Y336); test: Hs-Siglec9 ALPHAscreen SOP 20170721; conditions: 10 µM
[5] = tested on: Trypanosoma cruzi; test: Trypanosoma cruzi phosphomannomutase and mannose-1-phosphate guanylyltransferase assay; type: functional; conditions: 10 µM
[6] = molecular target: T2, Arginase-2, mitochondrial (Homo sapiens) (UniProt P78540); test: in vitro enzyme assay to detect the production of urea directly proportional to the activity of Arginase II; type: functional; conditions: 33.3 µM; further: in the data most compounds retested in dose-response had high values
T2 sequence (whole entry): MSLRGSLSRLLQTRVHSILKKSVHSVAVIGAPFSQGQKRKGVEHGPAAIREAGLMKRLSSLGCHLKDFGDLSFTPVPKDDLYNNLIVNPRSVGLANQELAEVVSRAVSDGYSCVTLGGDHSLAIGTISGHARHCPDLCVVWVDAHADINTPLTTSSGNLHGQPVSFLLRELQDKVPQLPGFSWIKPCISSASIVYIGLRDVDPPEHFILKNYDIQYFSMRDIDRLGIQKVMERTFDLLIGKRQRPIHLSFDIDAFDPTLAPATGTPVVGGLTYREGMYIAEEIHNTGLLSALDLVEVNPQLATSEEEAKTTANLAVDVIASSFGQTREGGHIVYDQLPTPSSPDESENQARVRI

[7] = molecular target: T3, Proteasome subunit beta (Trypanosoma cruzi) (UniProt O96673); test: Trypanosoma cruzi proteasome chymotrypsin-like activity (TcProtChymo) assay.; further: in the data most compounds retested in dose-response had high values; type: functional; conditions: 9.37 µM
T3 sequence (whole entry): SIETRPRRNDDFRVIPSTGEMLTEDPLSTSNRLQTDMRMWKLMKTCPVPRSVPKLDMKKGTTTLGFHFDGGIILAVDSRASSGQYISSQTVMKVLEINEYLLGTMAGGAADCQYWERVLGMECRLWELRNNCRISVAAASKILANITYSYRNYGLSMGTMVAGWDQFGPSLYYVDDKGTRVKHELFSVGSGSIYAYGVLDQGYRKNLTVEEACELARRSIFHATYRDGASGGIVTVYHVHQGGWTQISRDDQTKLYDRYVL

[8] = species: Homo sapiens; test: To identify inhibition of the IFN signalling (Jak-Stat) pathway via expression of an eGFP reporter gene under the control of an IFN-stimulated response element (ISRE) containing MxA promoter.; type: functional; conditions: 30 µM
[9] = molecular target: T4, Tyrosyl-tRNA synthetase, putative (Trypanosoma cruzi (strain CL Brener)) (UniProt Q4DSP6); test: Trypanosoma cruzi tyrosyl tRNA synthetase (TcYRS) _High Tyrosine SOP; type: functional; conditions: 30 µM; further: in the data most compounds retested in dose-response had high values
T4 sequence (whole entry): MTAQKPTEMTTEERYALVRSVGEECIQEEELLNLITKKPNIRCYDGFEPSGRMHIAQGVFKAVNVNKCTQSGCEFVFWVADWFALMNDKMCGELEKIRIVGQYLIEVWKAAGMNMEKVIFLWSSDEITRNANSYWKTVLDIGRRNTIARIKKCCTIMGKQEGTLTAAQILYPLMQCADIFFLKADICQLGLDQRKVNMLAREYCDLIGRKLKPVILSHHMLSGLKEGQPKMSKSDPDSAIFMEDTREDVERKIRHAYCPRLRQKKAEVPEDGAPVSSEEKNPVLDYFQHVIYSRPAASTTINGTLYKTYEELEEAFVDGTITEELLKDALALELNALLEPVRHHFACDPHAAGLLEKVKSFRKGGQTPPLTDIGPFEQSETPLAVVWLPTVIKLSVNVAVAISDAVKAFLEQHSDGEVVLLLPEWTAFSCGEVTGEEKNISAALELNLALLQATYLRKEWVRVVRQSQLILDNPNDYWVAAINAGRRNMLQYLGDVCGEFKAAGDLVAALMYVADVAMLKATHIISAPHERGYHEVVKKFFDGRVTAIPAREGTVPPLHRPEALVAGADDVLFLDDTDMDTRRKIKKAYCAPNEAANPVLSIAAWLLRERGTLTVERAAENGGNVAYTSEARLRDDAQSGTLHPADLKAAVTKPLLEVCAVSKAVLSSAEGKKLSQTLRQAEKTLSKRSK

[10] = molecular target: T4, Tyrosyl-tRNA synthetase, putative (Trypanosoma cruzi (strain CL Brener)); test: Trypanosoma cruzi tyrosyl tRNA synthetase (TcYRS) SOP; type: functional; conditions: 30 µM
[11] = molecular target: Chromo domain-containing protein 1 (Saccharomyces cerevisiae (strain ATCC 204508 / S288c) (Baker's yeast)) (UniProt P32657); test: ScCHD-1 Enzyme Inhibition Assay; type: functional; conditions: 30 µM; further: in the data most compounds retested in dose-response had high values
Sequence of Chromo domain-containing protein 1 (Saccharomyces cerevisiae (strain ATCC 204508 / S288c) (Baker's yeast)) (P32657 whole entry, the tested form may be a part): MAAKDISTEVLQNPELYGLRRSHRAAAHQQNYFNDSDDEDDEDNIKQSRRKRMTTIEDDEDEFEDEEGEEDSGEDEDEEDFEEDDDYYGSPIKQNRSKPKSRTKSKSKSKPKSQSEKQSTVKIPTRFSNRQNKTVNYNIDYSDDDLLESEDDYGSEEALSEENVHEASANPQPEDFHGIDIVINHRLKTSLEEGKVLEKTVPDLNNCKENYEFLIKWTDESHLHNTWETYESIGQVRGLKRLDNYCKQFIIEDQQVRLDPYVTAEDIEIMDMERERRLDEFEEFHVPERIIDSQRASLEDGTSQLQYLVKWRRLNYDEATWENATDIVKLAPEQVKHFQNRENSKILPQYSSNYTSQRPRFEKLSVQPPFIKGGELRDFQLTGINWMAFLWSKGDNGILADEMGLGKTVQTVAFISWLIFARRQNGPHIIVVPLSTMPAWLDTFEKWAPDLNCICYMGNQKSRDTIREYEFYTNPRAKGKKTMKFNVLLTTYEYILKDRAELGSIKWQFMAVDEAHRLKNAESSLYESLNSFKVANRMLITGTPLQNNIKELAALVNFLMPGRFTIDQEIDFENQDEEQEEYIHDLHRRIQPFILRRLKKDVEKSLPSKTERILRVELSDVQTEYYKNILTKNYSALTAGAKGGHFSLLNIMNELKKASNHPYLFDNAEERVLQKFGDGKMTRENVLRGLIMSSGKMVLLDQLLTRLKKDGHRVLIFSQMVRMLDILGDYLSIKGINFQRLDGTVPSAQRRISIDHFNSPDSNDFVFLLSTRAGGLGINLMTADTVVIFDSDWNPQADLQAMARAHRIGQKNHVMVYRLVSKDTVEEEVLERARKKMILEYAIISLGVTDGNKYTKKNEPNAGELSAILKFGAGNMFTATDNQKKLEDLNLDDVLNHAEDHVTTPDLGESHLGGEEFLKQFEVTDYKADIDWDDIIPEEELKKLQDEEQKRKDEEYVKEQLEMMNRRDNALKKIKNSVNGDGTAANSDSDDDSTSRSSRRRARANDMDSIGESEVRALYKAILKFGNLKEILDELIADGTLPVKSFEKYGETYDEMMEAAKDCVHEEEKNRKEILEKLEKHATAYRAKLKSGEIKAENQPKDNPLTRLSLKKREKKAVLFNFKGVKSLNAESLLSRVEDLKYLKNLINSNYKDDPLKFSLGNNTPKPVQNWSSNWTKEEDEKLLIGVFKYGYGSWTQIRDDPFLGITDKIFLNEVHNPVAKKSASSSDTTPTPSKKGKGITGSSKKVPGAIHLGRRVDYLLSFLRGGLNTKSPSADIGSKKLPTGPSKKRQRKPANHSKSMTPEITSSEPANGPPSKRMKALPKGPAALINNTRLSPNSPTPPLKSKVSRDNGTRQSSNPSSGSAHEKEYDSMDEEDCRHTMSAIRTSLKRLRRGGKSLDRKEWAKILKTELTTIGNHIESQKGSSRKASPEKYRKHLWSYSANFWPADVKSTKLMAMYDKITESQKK

Sequence of Protein translocase subunit SecA (Escherichia coli (strain K12)) (P10408 whole entry): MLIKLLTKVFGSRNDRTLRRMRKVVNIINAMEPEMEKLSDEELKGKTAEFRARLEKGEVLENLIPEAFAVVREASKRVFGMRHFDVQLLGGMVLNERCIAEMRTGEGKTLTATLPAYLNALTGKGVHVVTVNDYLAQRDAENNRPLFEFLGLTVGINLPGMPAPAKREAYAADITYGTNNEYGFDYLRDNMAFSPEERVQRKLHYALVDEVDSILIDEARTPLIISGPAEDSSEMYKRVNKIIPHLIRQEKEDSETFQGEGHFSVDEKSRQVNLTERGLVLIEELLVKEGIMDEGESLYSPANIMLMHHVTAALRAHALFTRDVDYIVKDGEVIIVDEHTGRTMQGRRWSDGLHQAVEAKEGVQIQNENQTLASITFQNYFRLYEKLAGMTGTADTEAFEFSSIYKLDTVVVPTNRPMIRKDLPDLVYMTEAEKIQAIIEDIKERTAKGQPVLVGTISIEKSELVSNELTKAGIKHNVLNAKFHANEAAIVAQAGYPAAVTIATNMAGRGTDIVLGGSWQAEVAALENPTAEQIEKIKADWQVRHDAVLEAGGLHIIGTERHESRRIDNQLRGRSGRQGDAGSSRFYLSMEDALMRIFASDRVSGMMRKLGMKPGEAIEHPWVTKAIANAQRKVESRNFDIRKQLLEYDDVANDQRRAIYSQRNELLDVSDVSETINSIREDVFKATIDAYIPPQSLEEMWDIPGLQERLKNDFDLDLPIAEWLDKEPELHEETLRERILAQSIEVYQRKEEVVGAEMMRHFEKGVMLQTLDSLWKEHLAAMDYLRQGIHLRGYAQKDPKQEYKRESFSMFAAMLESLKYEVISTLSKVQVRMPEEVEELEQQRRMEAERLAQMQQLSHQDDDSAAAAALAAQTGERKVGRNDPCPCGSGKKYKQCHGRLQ
Sequence of Sialic acid-binding Ig-like lectin 9 (Homo sapiens) (Q9Y336 whole entry): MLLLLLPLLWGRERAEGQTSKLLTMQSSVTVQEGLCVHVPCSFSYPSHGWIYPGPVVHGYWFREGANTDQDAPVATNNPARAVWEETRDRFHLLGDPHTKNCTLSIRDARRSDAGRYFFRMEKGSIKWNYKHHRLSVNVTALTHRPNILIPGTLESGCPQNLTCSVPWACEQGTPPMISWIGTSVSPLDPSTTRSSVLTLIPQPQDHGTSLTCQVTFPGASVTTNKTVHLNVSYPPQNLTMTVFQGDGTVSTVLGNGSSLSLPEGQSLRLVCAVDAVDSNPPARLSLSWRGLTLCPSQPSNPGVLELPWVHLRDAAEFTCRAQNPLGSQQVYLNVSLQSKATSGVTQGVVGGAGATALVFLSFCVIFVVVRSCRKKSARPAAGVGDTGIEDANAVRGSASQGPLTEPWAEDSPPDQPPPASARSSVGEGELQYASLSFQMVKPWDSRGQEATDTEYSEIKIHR

SMILES	Percent Effect [1]	Percent Effect [2]	Percent Effect [3]	Percent Effect [4]	Percent Effect [5]	Percent Effect [6]	Percent Effect [7]	Percent Effect [8]	Percent Effect [9]	Percent Effect [10]	Percent Effect [11]
CC(C)Cc1noc(CN2CCN(C(=O)c3ccco3)CC2)n1	1.31%	2.74%	2.5%	1.08%	3.17%	0%	8.99%	5.51%	5.21%	8.64%	-2.76%
CCc1nnsc1C(=O)N1CCCN(Cc2cnn(C)c2)CC1	-0.656%	-2.6%	-0.0421%	-5.43%	7.74%	-0.21%	-1.05%	-10.1%	0.952%	2.35%	-0.342%
Cc1cccc(CN2CCN(Cc3ccccc3)CC(O)C2)n1 (configuration not stated)	-1.78%	0%	-4.59%	2.56%	-0.193%	-1.43%	9.14%	4.22%	8.99%	19.5%	-3.04%
Cc1cc(C(=O)N2CCc3nnc(N(C)C)cc3C2)c(C)n1C1CC1	-2.94%	3.8%	-0.0334%	0.611%	-0.513%	4.52%	16.1%	14%	8.33%	10.1%	-3.64%
Cc1cc(C)n(C2CCCN(C(=O)c3ccc(F)cc3F)C2)n1 (configuration not stated)	-11.1%	-5.41%	-1.04%	0.0778%	-3.91%	-3.75%	7.02%	-1.41%	5.94%	6.1%	2.92%
CC(NC(=O)NCC1(c2ccccc2)CCC1)c1nncn1C (configuration not stated)	-3.15%	13.2%	-7.01%	-5.58%	-5.7%	8.63%	5.67%	-2.94%	5.42%	16.1%	-6.58%
COc1ccccc1N1CCC(CNCc2cccc(OC)c2OC)C1 (configuration not stated)	-3.66%	10.8%	-14.2%	3.03%	6.51%	-13.6%	7.75%	18.9%	13.3%	23.5%	-8.44%
CCn1cc(NC(=O)NCC(c2cccc(F)c2)N(C)C)cn1 (configuration not stated)	0.401%	13.2%	0.674%	6.49%	-0.752%	0.383%	4.68%	-12.5%	11.3%	21.9%	-5.78%
COCc1cccc(C(=O)N2CCCCC2c2nccs2)c1 (configuration not stated)	-2.42%	-2.7%	-6.81%	-4.58%	5.75%	2.81%	7.75%	-4.26%	3.45%	3.7%	-4.87%
Cc1cc(C)c2nc(CN3CCCC(c4cc[nH]n4)C3)cc(O)c2c1 (configuration not stated)	-1.83%	0%	3.31%	-3.01%	-3.28%	0%	8.62%	23.3%	3.7%	14.6%	-5.03%
O=C(N1CCCC1)N1CCc2ncnc(C3CCOC3)c2CC1 (configuration not stated)	2.86%	-2.67%	9.11%	2.99%	-0.591%	3.5%	7.14%	3.4%	3.19%	-1.28%	-1.1%
CN(Cc1ccsc1)C(=O)c1cccc(NS(C)(=O)=O)c1	-5.08%	20.8%	-4.59%	10.4%	4.12%	-6.41%	3.72%	14.4%	8.74%	24.4%	-8.96%
Cc1nccn1CC1CCCN1S(=O)(=O)Cc1ccccc1F (configuration not stated)	-5.1%	22.8%	1.28%	-4.39%	-1.79%	1.14%	2.05%	13.2%	4.43%	21.5%	-7.01%
Cc1ccc2cnn(CCC(=O)NCc3c(C)nn(C)c3C)c2c1	-6.31%	2.6%	0.586%	1.87%	0.492%	-1.38%	8.98%	7.06%	3.23%	6.17%	-1.97%
COCCCNC(=O)CCn1nc(C)c2ccccc21	-3.61%	6.67%	0.569%	3.25%	-6.09%	-6.16%	15%	2.4%	3.17%	2.56%	-8.28%
Cc1nn(C)c(C)c1C1COCCN1C(=O)Cc1cccc(F)c1 (configuration not stated)	-0.171%	13.7%	-6.33%	3.58%	-3.13%	-1.82%	17.6%	33.3%	1.07%	5%	-4.69%
CN(CCN1CCOCC1)C(=O)CCc1cccc(Cl)c1	-0.257%	13.2%	-2.72%	-7.75%	-4.58%	-9.47%	12.2%	17.3%	1.06%	7.79%	-4.62%
Cc1noc(C)c1CN1CCc2nn(C(C)C)c(=O)cc2C1	-9.42%	13.2%	-66%	20.3%	9.8%	5.04%	12.9%	-9.45%	5.42%	16.1%	-9.78%
Cn1cnc(-c2cc(C(=O)N3CCOCC3)c3ccccn23)c1	-2.02%	10.8%	17.9%	-4.69%	-3.42%	17.5%	26.6%	-15.6%	3.24%	10.3%	-3.5%
COc1ccc(C)cc1CSCCn1nc2ccccn2c1=O	-4.01%	20.8%	-1.24%	-10.9%	4.6%	-1.47%	12.7%	11.9%	3.81%	21.2%	-22.4%
CN1C(=O)C[C@@H]2[C@@H]1CCN2C(=O)c1ccc[nH]1	-5.79%	-2.74%	1.46%	3.04%	-1.59%	-3.99%	10.7%	17.1%	1.04%	6.17%	0.233%
CC(C)C(=O)N1CCN(Cc2csc(-c3ncccn3)n2)CC1	-3.04%	0%	9.34%	3.09%	1.27%	0%	11.4%	2.18%	4.25%	10.4%	-1.19%
